Screening results (PubChem BioAssay)
This is a sample that favours compounds with a hit; in the whole collection about 1.6% have one here.
PfHsp40 yeast = rescue of yeast from PfHsp40 toxicity, primary screen, S. cerevisiae, ATP luminescence | actives 0.68% (n = 340,000) | S. cerevisiae expressing PfHsp40, growth rescue | growth rescue, % at 12.5 µM | AID 504582, 2011; in the data active means growth rescue above about 28%, passing the limit was not always enough;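 further: yeast W303a lacking pdr1 and pdr3 grown in galactose medium; growth measured after three days at 30 °C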
Sa RN4220 lethal = growth inhibition of S. aureus RN4220, primary screen, OD600. 16 h. inhibition, % (no concentration beside the values). actives 0.33% (n = 330,000). AID 1259311, 2017; in the data active means inhibition above about 85%
BJeLR lethal = MLPCN primary cell-based screen for lethality selective to Ras in HRASV12 cells | AID 1554, 2009 | actives 0.17% (n = 300,000) | inhibition, % (no concentration beside the values) | BJeLR (HRASV12) viability, CellTiter-Glo ATP luminescence, 48 h; in the data active means inhibition above about 50%
Sa ugtP lethal = growth inhibition of ugtP-null S. aureus, primary screen, RN4220 ugtP deletion, OD600; actives 0.54% (n = 330,000); AID 1259309, 2017; 16 h; growth inhibition, % (no concentration beside the values); in the data active means growth inhibition above about 68%
CCHFV vOTU inh = CCHFV vOTU protease inhibitors, primary screen, biochemical, Pep-AMC substrate, fluorescence | Crimean-Congo hemorrhagic fever virus L polyprotein viral ovarian tumor (vOTU) protease … | inhibition, % at 11.5 µM | actives 0.55% (n = 370,000); in the data active means inhibition above about 30%
Numbers stand for hits.

What do the screens show for `O=Nc1c2nc3ccccc3n(O)c-2c2ccccc12`?
PfHsp40 yeast: inactive; Sa RN4220 lethal: inactive; BJeLR lethal: inactive; Sa ugtP lethal: 90; CCHFV vOTU inh: inactive

Results for CCOC(=O)CC1c2cc(F)ccc2S(=O)(=O)N1C1CCCCC1 (stereo not drawn) ?
Sa RN4220 lethal: inactive; Sa ugtP lethal: inactive

How did COc1ccc2c(c1)[C@H]1[C@H](CO2)[C@H](c2ccccc2)[C@]2(C)C(=O)Nc3ccc(Cl)cc3C(=O)N12 do in these assays?
PfHsp40 yeast: 267.6; CCHFV vOTU inh: inactive

Results for CC1COC(=O)CCCCC=CCC(CC(=O)N(CCO)Cc2ccccc2)C(=O)N1 (stereo not drawn) ?
Sa RN4220 lethal: inactive; Sa ugtP lethal: inactive

What do the screens show for `Cc1c(C=NNC(=O)c2ccc([N+](=O)[O-])cc2)cnn1C`?
Sa RN4220 lethal: inactive; Sa ugtP lethal: inactive

Results for CCc1ccc(C(C)NC(=O)c2cc(C)oc2C)cc1 (stereo not drawn) ?
PfHsp40 yeast: 47.3; Sa RN4220 lethal: inactive; BJeLR lethal: inactive; Sa ugtP lethal: inactive; CCHFV vOTU inh: inactive

What do the screens show for `O=S(=O)(Nc1ccc(-n2cccc2)cc1)c1ccc(F)cc1`?
PfHsp40 yeast: inactive; Sa RN4220 lethal: inactive; BJeLR lethal: inactive; Sa ugtP lethal: inactive; CCHFV vOTU inh: inactive

Results for COc1cccc(-c2sc3ccc(OC)cc3c2-c2ccc(OCCN(C)C)cc2)c1 ?
PfHsp40 yeast: 31; CCHFV vOTU inh: inactive

Results for CCOC(=O)C=c1sc(=Cc2ccc(-c3ccccc3)cc2)c(=O)n1CC(=O)NCc1ccc2c(c1)OCO2 ?
Sa RN4220 lethal: inactive; Sa ugtP lethal: inactive

Results for CS(=O)(=O)N1c2cccc3cccc(c23)S1(=O)=O ?
PfHsp40 yeast: 48.1; Sa RN4220 lethal: inactive; BJeLR lethal: inactive; Sa ugtP lethal: inactive; CCHFV vOTU inh: inactive

Results for Cc1ccc(/C=N/c2sc3c(c2C#N)CCC3)s1 ?
PfHsp40 yeast: 43; BJeLR lethal: inactive; CCHFV vOTU inh: inactive

Results for COc1ccc(S(N)(=O)=O)cc1C(=O)OCC(=O)N1CC(=O)Nc2ccccc21 ?
PfHsp40 yeast: inactive; Sa RN4220 lethal: inactive; Sa ugtP lethal: inactive; CCHFV vOTU inh: inactive

Results for Cc1ccc2c(c1)c1c3n2CCCNC3CCC1 (stereo not drawn) ?
PfHsp40 yeast: inactive; Sa RN4220 lethal: inactive; BJeLR lethal: inactive; Sa ugtP lethal: inactive; CCHFV vOTU inh: inactive

How did O=C(CCl)N(CCCNC(=O)C(F)(F)F)c1ccc([N+](=O)[O-])cc1 do in these assays?
PfHsp40 yeast: inactive; Sa RN4220 lethal: inactive; BJeLR lethal: 116; Sa ugtP lethal: inactive; CCHFV vOTU inh: inactive

How did O=c1c2ccccc2nc(-c2cccc(Cl)c2)n1O do in these assays?
PfHsp40 yeast: 236; Sa RN4220 lethal: inactive; BJeLR lethal: inactive; Sa ugtP lethal: inactive; CCHFV vOTU inh: inactive

What do the screens show for `O=C1/C(=C\c2ccc(O)c(O)c2)SC(=S)N1Cc1ccccc1`?
PfHsp40 yeast: inactive; Sa RN4220 lethal: inactive; BJeLR lethal: inactive; Sa ugtP lethal: 99; CCHFV vOTU inh: inactive

Results for CCN(CC)c1ccc(C=C2C(=O)NC(=S)NC2=O)cc1 ?
PfHsp40 yeast: inactive; Sa RN4220 lethal: inactive; BJeLR lethal: 51.4; Sa ugtP lethal: inactive; CCHFV vOTU inh: inactive

What do the screens show for `O=C1[C@@H]2[C@H](C(=O)N1O)[C@H]1C=C[C@@H]2C1`?
PfHsp40 yeast: 34; Sa RN4220 lethal: inactive; BJeLR lethal: inactive; Sa ugtP lethal: inactive; CCHFV vOTU inh: inactive

Results for COc1ccccc1-c1ccc(C=NO)o1 ?
Sa RN4220 lethal: inactive; Sa ugtP lethal: inactive

What do the screens show for `CC1(C)S[C@@H]2[C@H](NC(=O)C(NC(=O)N3CCNC3=O)c3ccccc3)C(=O)N2[C@H]1C(=O)O` (stereo partly drawn)?
PfHsp40 yeast: inactive; Sa RN4220 lethal: 100; BJeLR lethal: inactive; Sa ugtP lethal: 100; CCHFV vOTU inh: inactive

How did O=c1ccc(-c2n[nH]c(=S)n2-c2ccc(F)c(Cl)c2)n[nH]1 do in these assays?
PfHsp40 yeast: 52; Sa RN4220 lethal: inactive; BJeLR lethal: inactive; Sa ugtP lethal: inactive; CCHFV vOTU inh: inactive

Results for CC(=O)N(c1ccccc1)c1c(F)c(F)c(F)c(F)c1F ?
PfHsp40 yeast: 34.0; Sa RN4220 lethal: inactive; BJeLR lethal: inactive; Sa ugtP lethal: inactive; CCHFV vOTU inh: inactive

What do the screens show for `Cc1ccc2nc(-c3ccc(NC(=S)NC4CC(C)(C)NC(C)(C)C4)cc3)sc2c1`?
PfHsp40 yeast: inactive; Sa RN4220 lethal: 99.7; BJeLR lethal: inactive; Sa ugtP lethal: 95.1; CCHFV vOTU inh: inactive

Results for Cc1cccc(C(=O)NN=Cc2ccccn2)c1 ?
Sa RN4220 lethal: inactive; Sa ugtP lethal: inactive

How did Cc1ccc(S(=O)(=O)N(CCCO)CC(O)CON=C2c3ccccc3-c3ccccc32)cc1 (stereo not drawn) do in these assays?
PfHsp40 yeast: 29; Sa RN4220 lethal: inactive; BJeLR lethal: inactive; Sa ugtP lethal: inactive; CCHFV vOTU inh: inactive

How did CN1CC2C(c3ccc(C(F)(F)F)cc3)C3(c4ccccc4)CC2(C3)C1c1ccccc1 (stereo not drawn) do in these assays?
Sa RN4220 lethal: inactive; Sa ugtP lethal: inactive

How did O=C(COC(=O)c1ccc([N+](=O)[O-])o1)Nc1ccc2c(c1)OCO2 do in these assays?
PfHsp40 yeast: 66.9; Sa RN4220 lethal: inactive; Sa ugtP lethal: inactive; CCHFV vOTU inh: inactive

Results for CCN1/C(=C/c2cc[n+](CCCS(=O)(=O)[O-])c3ccccc23)Sc2ccccc21 ?
PfHsp40 yeast: inactive; Sa RN4220 lethal: inactive; BJeLR lethal: inactive; Sa ugtP lethal: inactive; CCHFV vOTU inh: inactive

What do the screens show for `O=C(Nc1ccc([N+](=O)[O-])cc1)Nc1nc(-c2ccc(Cl)s2)cs1`?
PfHsp40 yeast: inactive; Sa RN4220 lethal: 97; BJeLR lethal: inactive; Sa ugtP lethal: 97; CCHFV vOTU inh: inactive

Results for Cc1ccc(C2CC=C(C(=O)O)C(c3ccccc3)N2S(=O)(=O)c2ccc(C)cc2)cc1 (stereo not drawn) ?
Sa RN4220 lethal: inactive; Sa ugtP lethal: inactive

What do the screens show for `CCCCCC1CCC(c2ccc(/C(N)=N/O)cc2)CC1` (stereo not drawn)?
PfHsp40 yeast: inactive; Sa RN4220 lethal: inactive; BJeLR lethal: inactive; Sa ugtP lethal: 99.9; CCHFV vOTU inh: inactive

How did C[C@H]1COC(=O)[C@H](Cc2ccc(F)cc2)C/C=C\C[C@@H](CC(=O)N(CCO)Cc2ccccc2)C(=O)N1 do in these assays?
PfHsp40 yeast: 55; CCHFV vOTU inh: inactive

Results for CC(C(=O)NC1C(=O)N2C(C(=O)O)=C(CSc3nnnn3C)CSC12)n1cc(Cl)cn1 (stereo not drawn) ?
PfHsp40 yeast: inactive; Sa RN4220 lethal: 99.8; BJeLR lethal: inactive; Sa ugtP lethal: 100.2; CCHFV vOTU inh: inactive
